In the library only some 4.1% were active in any assay of this set; here they are far more common.
Mtb UGM inh – inhibitors of M. tuberculosis UDP-galactopyranose mutase; AID 504406; inhibition, % at 10 µM; P9WIQ1; 320,000 tested, 0.06% active; purified UGM, fluorescence polarization probe displacement; in the data active = inhibition above about 10%, passing the limit was not always enough
Target sequence (P9WIQ1 whole entry, looked up): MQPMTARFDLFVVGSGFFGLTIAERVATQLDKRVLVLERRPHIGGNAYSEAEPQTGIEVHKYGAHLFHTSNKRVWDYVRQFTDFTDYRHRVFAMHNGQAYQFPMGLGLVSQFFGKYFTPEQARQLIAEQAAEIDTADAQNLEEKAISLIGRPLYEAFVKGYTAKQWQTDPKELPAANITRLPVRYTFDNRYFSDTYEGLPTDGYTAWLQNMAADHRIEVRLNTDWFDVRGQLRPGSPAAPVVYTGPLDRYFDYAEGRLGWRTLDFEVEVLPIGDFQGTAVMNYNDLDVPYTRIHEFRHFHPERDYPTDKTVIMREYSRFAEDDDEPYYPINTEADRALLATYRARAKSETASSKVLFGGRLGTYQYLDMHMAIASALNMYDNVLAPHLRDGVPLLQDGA
Rv3671c protease – Rv3671c (M. tuberculosis) protease inhibition | AID 2606 | inhibition, % at 5.96 µM | 320,000 tested, 0.048% active; in the data active = inhibition above about 38%;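 note: extracellular domain of Rv3671c used as enzyme; 0% = enzyme with DMSO and 100% = no enzyme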
Vc quorum ag – quorum light induction in luxS cqsA deficient V. cholerae. activation, % at 18.7 µM. V. cholerae BH1578 lux reporter, luminescence, 6 h. 350,000 tested, 0.16% active; in the data active = activation mostly above about 9.7%, no sharp cut-off
RecA splice inh – blocks M. tuberculosis RecA intein splicing. P9WHJ3. cell-free RecA intein splicing, fluorescence. inhibition, % (concentration not given with the values). 290,000 tested, 0.75% active. AID 2221; in the data active = inhibition above about 30%;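 note: 0% = vehicle wells and 100% = reference inhibitor control wells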
FBA Mtb inh – inhibits M. tuberculosis FBA enzyme; P9WQA3; purified M. tuberculosis FBA, fluorescence read-out; inhibition, % at 1 µM; 360,000 tested, 2.3% active;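 note: 0% = vehicle and 100% = reference inhibitor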
GDH-TPI counter-1 – inhibits GDH-TPI coupling enzymes, artifact for Mtb FBA screen; GDH-TPI coupled enzyme counterscreen, NADH absorbance; inhibition, % at 4.8 µM; 360,000 tested, 1.2% active; AID 588335; in the data active = inhibition above about 30%;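 note: 0% = DMSO wells and 100% = wells lacking the enzyme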
Mtb FBA inh conf – confirmation of M. tuberculosis fructose-bisphosphate aldolase inhibitors | shares compounds with FBA Mtb inh | purified M. tuberculosis FBA, fluorescence read-out | inhibition, % at 1 µM | 5,600 tested, 78% active | AID 651616;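 note: 0% = vehicle wells and 100% = reference inhibitor wells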
GDH-TPI counter-2 – counter-screen for M. tuberculosis FBA inhibitors: GDH-TPI coupled enzyme inhibition. shares compounds with FBA Mtb inh. GDH-TPI coupled enzyme counterscreen, fluorescence. inhibition, % at 1 µM. 5,600 tested, 81% active. AID 652141; in the data active = inhibition above about 10%
* = called active by the depositor; i = inactive; . = no result shown; + = active, no number. Cut-off read from the data, not from the text of the source, unless noted: active = inhibition above about 27%; inactive = the rest.

SMILES	Mtb UGM inh	Rv3671c protease	Vc quorum ag	RecA splice inh	FBA Mtb inh	GDH-TPI counter-1	Mtb FBA inh conf	GDH-TPI counter-2
NC(=O)c1ccccc1NS(=O)(=O)Cc1ccc(Cl)cc1	2.3	-1.2	i	-0.5	69.8*	-5.8	-8.6	-7.9
Cc1c(C)c2ccc(OCC(=O)N3CCN(c4ccccc4)CC3)cc2oc1=O	2.7	0.7	-0.2	-0.8	3.2	8.9	.	.
C=CCn1cc(-c2ccccc2)cc(C#N)c1=O	-3.2	4.0	i	4.3	73.3*	3.1	-3.8	-3.1
C(=C\c1ccco1)/C1=NN(c2ccccc2)C(c2ccco2)C1 (stereo unspecified)	-3.5	-15.4	4.5	-193.2	39.9*	11.7	+	+
CNc1nccc(-c2ccc(F)cc2)c1C#N	-2.6	5.4	-0.2	-2.1	31.8*	5.8	144.8*	95.8*
O=C(Cn1cc(COc2c(Br)cc(F)cc2Br)nn1)c1ccc(O)cc1	.	.	-0.6	.	-1.7	15.1	.	.
N#Cc1c(-c2ccc(F)cc2)c2c([nH]c1=O)-c1ccccc1OC2	0.6	4.7	-0.2	-35.7	104.6*	-7.7	+	+
COc1ccc(-c2sc(C(=O)c3ccc(Cl)cc3Cl)cc2CC(=O)O)cc1	4.9	-13.4	i	-38.7	45.1*	15.9	72.6*	55.3*
c1ccc2c(c1)OCCc1c-2[nH]c2ccccc12	-1.0	2.8	-0.6	6.3	46.6*	-4.0	74.8*	54.8*
Cc1cc(C)n2c(nc3ccccc32)c1C(=O)NCc1ccccc1	4.6	-3.9	-0.4	-2.4	48.2*	7.3	22.7	15.2*
CCCCC[n+]1ccn(-c2nc3ccccc3nc2[N-]S(=O)(=O)c2ccccc2)c1	-1.9	-0.7	-0.6	-31.9	19.9	6.9	.	.
COCCN1CCn2c(nc3cc(NC(C)=O)ccc32)C1	-0.9	4.0	i	-3.1	29.5*	3.3	6.7	4.3
CCCCN(CC)CCNC(=S)Nc1ccc2nc(N3CCN(C)CC3)cc(C)c2c1	1.3	-4.5	-0.7	-5.0	3.8	0.7	.	.
Cc1cc(=O)oc2cc(NC(=O)CN3C(=O)NC(C)(c4ccccc4)C3=O)ccc12 (stereo unspecified)	-0.1	-16.8	i	-3.3	61.1*	11.4	136.9*	103.0*
COCCCNC(=O)CN1C(=O)c2cccc3cccc1c23	-1.1	4.9	-2.0	.	8.6	22.4	.	.
O=C(Nc1c(C(=O)O)[nH]c2ccccc12)NC1CCCCC1	-2.5	1.1	i	3.6	35.5*	3.4	+	174.2*
COc1cc(OC)cc(C(=O)c2c(C)c(C#N)c3ccccn23)c1	.	.	i	1.5	-2.5	-2.9	.	.
Cc1ccc2c(c1)CO[C@@]21O[C@H](CCO)C[C@H](O)[C@H]1O	.	.	i	.	-1.4	5.2	.	.
Cc1cc(=O)oc2cc(NC(=O)COc3ccccc3[N+](=O)[O-])ccc12	0.6	-4.6	-1.2	.	18.3	7.3	.	.
Cc1ccccc1CNC(=O)c1ccccc1N	.	0.1	1.4	1.0	78.0*	5.4	+	191.2*
CC(=O)N1c2ccc(S(=O)(=O)NCCC(=O)Nc3ncccc3C)cc2CC1C (stereo unspecified)	-1.5	-7.3	-1.5	-1.1	-0.4	2.6	.	.
CN(C(=O)COC(=O)c1ccc(Cl)cc1N)C1CCCCC1	0.9	0.0	1.4	-1.6	38.5*	3.7	40.2*	31.6*
CC(=O)c1ccc(N2CCN(C(=O)c3cc(-c4ccncc4)nc4ccc(Cl)cc34)CC2)cc1	-1.1	-4.9	i	2.3	-0.7	12.5	.	.
CCCCCCN1C=CC(=C/C=C(\C#N)C(=O)OCC)C=C1	-6.2	-0.5	-0.2	-6.8	-38.5	8.3	.	.
O=Cc1ccc(N2N=C(c3ccccc3)CC2c2ccccc2)cc1 (stereo unspecified)	0.2	-5.0	5.6	-170.9	86.3*	7.0	135.7*	89.5*
SMILES	Mtb UGM inh	Rv3671c protease	Vc quorum ag	RecA splice inh	FBA Mtb inh	GDH-TPI counter-1	Mtb FBA inh conf	GDH-TPI counter-2
COc1ccc(CNc2ncnc3c2[nH]c2cc(OC)c(OC)cc23)cc1	0.7	16.2	-0.3	-1.1	45.8*	-9.2	105.9*	92.2*
CCc1cc2c(COC(=O)CCNS(=O)(=O)c3cccc(C(F)(F)F)c3)cc(=O)oc2cc1O	-0.3	-32.7	i	.	25.9	8.9	.	.
C[C@H](CO)N1C[C@H](C)[C@@H](CN(C)C(=O)c2ccc(N3CCN(C)CC3)cc2)OCc2cnnn2CCCC1=O	.	.	.	.	2.4	.	.	.
O=S(=O)(NCCc1ccc(F)cc1)c1ccc(F)cc1Br	.	.	i	.	-3.6	-1.0	.	.
C/C(=N\NC(=O)c1nnn(-c2nonc2N)c1COc1ccc(F)cc1)c1ccc(Cl)cc1	1.4	-1.2	-0.9	-2.8	28.6*	-2.0	+	+
Cc1cc(C)cc(N(CC(=O)NC2CCCC2)C(=O)C2(C)CC(=O)N=C3C=CC=CN32)c1 (stereo unspecified)	0.0	1.5	-0.3	-2.8	36.2*	12.3	+	161.2*
COC(=O)c1cc(S(=O)(=O)NCc2cccc(Br)c2)c[nH]1	0.6	-3.5	i	2.8	-1.0	-2.6	.	.
NC(=O)c1ccccc1Br	0.4	2.6	i	-5.3	-0.1	9.7	.	.
CCn1c(SCC(=O)N/N=C/C(C)=C/c2ccco2)nnc1-c1ccccc1	1.5	-1.6	i	-1.5	-0.9	21.5	.	.
CC1CCC2C(C1)Nc1c(C(=O)O)cccc1C2(C)C (stereo unspecified)	-0.5	-4.1	-0.6	-0.2	77.1*	9.3	22.7	10.8*
COc1ccccc1CCNC(=O)CN1C(=O)c2ccccc2S1(=O)=O	2.2	-5.3	i	-1.8	-2.3	-4.6	.	.
COc1ccc2oc(C(=O)OCC(=O)N3CC(C)CC(C)C3)c(C)c2c1 (stereo unspecified)	-0.3	7.0	-5.6	0.4	30.7*	9.1	57.1*	51.0*
CCOc1c2ccc(C(=O)N[C@H](C)C3CCCCC3)cc2nn1CC	-4.2	13.4	i	-0.1	64.2*	14.7	53.1*	44.6*
COc1cc(Cl)cc(/C=N\NC(=O)c2ccc3c(c2)OCO3)c1O	.	.	-0.8	.	27.2*	29.2	135.2*	113.9*
CCN(CC)C(=O)[C@H]1C[C@H](CC(=O)NC(C)(C)C)C(=O)N2CCc3c([nH]c4cc(-c5ccco5)ccc34)[C@]12C	.	.	-0.2	.	37.8*	8.3	+	139.6*
O=C1NC(=S)N/C1=C/c1cccc([N+](=O)[O-])c1	-0.8	-4.5	-0.2	-0.7	-0.1	22.1	.	.
